# Experimental data: the supplement of paper PMC3334620
# Whole data set: some 33,000 sequences, median “E-score (-0.5 to 0.5)” near -0.012, cut for the highest 2% near 0.29. Shown is part of a subset that was picked to be rich in the highest values.
# Target: T1, Ybr033w (UniProt P38073)
# T1 sequence: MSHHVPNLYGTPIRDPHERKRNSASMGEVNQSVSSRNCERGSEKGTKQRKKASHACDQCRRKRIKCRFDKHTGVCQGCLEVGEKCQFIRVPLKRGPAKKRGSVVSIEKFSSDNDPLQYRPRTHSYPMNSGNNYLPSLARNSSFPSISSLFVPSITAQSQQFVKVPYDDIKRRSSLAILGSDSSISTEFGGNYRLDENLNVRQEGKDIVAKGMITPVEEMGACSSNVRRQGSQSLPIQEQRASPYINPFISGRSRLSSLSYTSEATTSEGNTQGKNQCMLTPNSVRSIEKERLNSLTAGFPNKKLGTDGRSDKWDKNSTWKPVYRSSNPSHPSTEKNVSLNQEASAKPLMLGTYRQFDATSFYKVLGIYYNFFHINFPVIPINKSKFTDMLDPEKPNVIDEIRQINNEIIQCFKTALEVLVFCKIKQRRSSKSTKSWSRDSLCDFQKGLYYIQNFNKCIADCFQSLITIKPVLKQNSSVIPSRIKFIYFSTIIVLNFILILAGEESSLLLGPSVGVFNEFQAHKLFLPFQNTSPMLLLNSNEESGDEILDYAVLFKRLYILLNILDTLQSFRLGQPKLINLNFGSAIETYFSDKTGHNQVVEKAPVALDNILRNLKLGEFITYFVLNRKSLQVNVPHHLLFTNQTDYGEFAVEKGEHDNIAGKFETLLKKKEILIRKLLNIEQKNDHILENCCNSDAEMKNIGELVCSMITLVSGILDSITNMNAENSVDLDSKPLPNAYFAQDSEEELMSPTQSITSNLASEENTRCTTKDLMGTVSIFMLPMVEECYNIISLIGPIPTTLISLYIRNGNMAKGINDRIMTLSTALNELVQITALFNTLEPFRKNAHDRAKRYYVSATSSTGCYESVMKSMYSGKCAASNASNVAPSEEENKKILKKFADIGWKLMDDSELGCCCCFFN
# Experiment: PBM E-score (8-mer binding enrichment) (E-score (-0.5 to 0.5)); higher = stronger / more preferred TF binding
# Conditions: protein concentration: 200 nM; construct: GST-full length
# Protocol: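 Universal 'all 10-mer' protein binding microarrays (Agilent AMADID 015681) probed with GST-tagged S. cerevisiae TFs (full-length or DBD) made by in vitro transcription/translation (PURExpress), about 100-200 nM. Bound TF was detected with fluorescent anti-GST. Each ungapped 8-mer (which stands for itself and its reverse complement) is scored by the PBM enrichment score (E-score), a modified Wilcoxon-Mann-Whitney statistic from -0.5 to +0.5, computed with the Universal PBM Analysis Suite. Scale: above 0.35 generally sequence-specific binding.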
row,Sequence,PBM E-score
1,GATAAAGA,0.154
2,GAAAATGA,0.085
3,AAAATGAC,0.15
4,CGAATCGC,-0.0798
5,GCCGGAAC,0.205
6,CGCCGCAC,-0.233
7,ATTTACAC,0.00495
8,CGCACTAA,0.0977
9,AAGTTAGA,0.235
10,CAACCTTA,0.14
11,CGGGAATA,0.246
12,GAATCGCC,-0.138
13,AACAAGGA,0.12
14,GATCTTCA,0.0894
15,AAATATGT,0.252
16,AGGTCAGC,0.0524
17,CGAAGAAC,0.145
18,ATTTCTCA,0.192
19,GTTTATTA,0.276
20,TGGAAACA,-0.0929
21,CTTAAAGA,-0.102
22,ACTTTGGA,0.156
23,ATTAAATA,0.33
24,CTAGACAA,-0.0833
25,ATAGTTCA,0.202

row,Sequence,PBM E-score
1,AAGAAGAA,0.185
2,GTTATATA,0.154
3,AATTAGTC,0.212
4,ATGTATTG,0.266
5,GCGGATAC,0.0188
6,ATAAATTC,0.308
7,ACCAAAAA,0.332
8,AATTTTTC,0.31
9,AGACTAGC,-0.208
10,AGGTAGAC,-0.212
11,ATTCCACA,0.335
12,AATTATTC,0.423
13,CCCTTTCA,-0.19
14,CCGAAATC,0.0136
15,AAATGGCA,0.101
16,ATCATTTC,0.258
17,ATTCACAA,0.294
18,ATAAATAT,0.396
19,TATTACGA,0.297
20,CGAGAGAC,-0.188
21,ATATTGAG,0.259
22,CATAGGAA,0.0524
23,AAATAAAG,0.281
24,CAAATTAA,0.212
25,AAAATATA,0.28

row,Sequence,PBM E-score
1,CTCGTGGC,-0.173
2,AGATACAA,0.292
3,TGATCAAA,0.076
4,ACATTGCG,0.0729
5,TAATCCGA,0.326
6,ACCTCAGG,-0.12
7,GAATTGAC,0.00537
8,ATCTTCCC,0.121
9,GAATATTA,0.315
10,TAAGTTAA,0.206
11,AAAAATCC,0.287
12,ATTTAATC,0.352
13,CTGGCCGC,-0.0871
14,AGAATGGA,0.0873
15,GATATGGC,-0.161
16,AGTGGAAA,0.146
17,CAATAAGC,0.0395
18,AGGTTGAG,-0.167
19,GAAAGTAC,0.0791
20,ATACCTAA,0.316
21,AGGTAGTC,-0.165
22,ACACTGGG,-0.161
23,CGACGTAG,-0.223
24,GTCATTAA,0.203
25,TTGAAAAA,0.237

row,Sequence,PBM E-score
1,AAAGATCC,0.3
2,CGAAGAAA,0.156
3,CCCGGGAC,-0.322
4,AATATAAA,0.344
5,AACAATCC,0.338
6,GTTCGAAC,0.209
7,ATATTTTC,0.342
8,AAACTCCG,0.17
9,ACATATTG,0.193
10,GAAGATTA,0.366
11,AAATATTT,0.357
12,TGGGTGAA,0.15
13,AACCTTTC,-0.0863
14,AAAGTTAG,0.297
15,AGGGATAT,0.0785
16,GTGGAAAC,-0.0663
17,CAGCCGTC,-0.0893
18,AGCCTCTA,-0.114
19,ATTTCTCC,0.404
20,GTAAACAC,0.0587
21,CACGGTTC,-0.265
22,AAATTAAG,0.144
23,TGTATTAA,0.272
24,AAATATAA,0.305
25,AACCTGCC,-0.0858

row,Sequence,PBM E-score
1,AAAAAATA,0.278
2,CAAAATTC,0.308
3,CTAAAGAA,0.0669
4,ACTAAATA,0.322
5,AGCAAAAT,0.2
6,CCATGGGA,-0.0942
7,CAGTTGAA,0.00266
8,GCCAGTAC,-0.0841
9,CCGGAACC,-0.16
10,GGAAGAAA,0.34
11,ACATTAAT,0.235
12,ATTTTACC,0.362
13,CCAATTAA,0.215
14,ATATAATA,0.34
15,CAGTGCAG,-0.0894
16,CAATATAC,0.0977
17,ATTACAAA,0.318
18,CTCTTCGA,0.0693
19,GACTTTAC,0.03
20,AGTAAGAA,0.208
21,AATAGTTC,0.294
22,GTAGACTA,-0.131
23,AGCCCTGG,-0.252
24,ACCCACCC,0.0336
25,CGAATTAA,0.112

row,Sequence,PBM E-score
1,TACACTAA,0.0217
2,CGCCCCCC,-0.434
3,CCAGGGCA,-0.266
4,CCTTGTTC,-0.124
5,CATTGTTA,-0.015
6,TCGAATAA,0.193
7,ATAAATAC,0.211
8,ACCAATCC,-0.0137
9,GTGCGGTA,-0.0389
10,ACGGGTGG,-0.171
11,TAAAGGTA,0.0512
12,GGAAATGA,0.133
13,GATTTTTA,0.209
14,CTTTTCCC,0.0333
15,GAATTATA,0.307
16,GTGCTGGA,-0.0549
17,ATTAAAAG,0.223
18,TAATATGA,0.284
19,GGAATTAA,0.349
20,CATACTGA,0.212
21,TTAAACAA,0.226
22,ATCGAATC,0.0745
23,ACTTATAT,0.328
24,AAAAAAAT,0.248
25,ACGTTACT,0.0376

row,Sequence,PBM E-score
1,GAATATCC,0.227
2,GAAAACAA,0.115
3,CTACAATA,0.164
4,ACCGACAG,-0.135
5,GTTCGAGA,-0.0752
6,CAATTTCC,0.195
7,CCCATCAA,0.101
8,TCACTAGA,0.12
9,ACTTTTAA,0.125
10,ATACATAA,0.309
11,CTTCGGAA,0.243
12,AGATGAAC,0.131
13,AGTATATC,0.213
14,CCAAGCTC,-0.0526
15,AGTGCTAC,-0.0555
16,GAACTTCC,0.16
17,TGTTAAAA,0.226
18,AATTTTAT,0.331
19,AGGTCTGC,-0.104
20,CAACGATA,0.187
21,ATAAAAAT,0.193
22,CACAAATG,0.0361
